Measured values taken from PubChem BioAssay (NCI).
Compounds without any hit were thinned out: in the full panel of roughly 83,000, 20% have a hit.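 Percent growth is the endpoint: 0 to 100 indicates growth inhibition (40 means 60% inhibition), 0 means no net growth, and negative values indicate cell death.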 Unmarked numbers belong to inactive results. Activity calls are given as the source filed them. How the source made its calls: active means growth percent below 10; inactive means the rest.

How the values were obtained:
Assay in all cases: NCI-60 one-dose screen, 48 h (100 = growth as untreated, 0 = no growth, -100 = all killed)
Details in all cases: 10 µM unless noted
NCI-H23 lung = system: NCI-H23 lung
NCI-H226 lung = system: NCI-H226 lung
NCI-H322M lung = system: NCI-H322M lung
HOP-62 NSCLC = system: HOP-62 NSCLC
NCI-H460 lung = system: NCI-H460 lung
HOP-92 NSCLC = system: HOP-92 NSCLC
NCI-H522 lung = system: NCI-H522 lung
A549/ATCC NSCLC = system: A549/ATCC NSCLC
786-0 renal = system: 786-0 renal
COLO 205 colon = system: COLO 205 colon
DU-145 prostate = system: DU-145 prostate
K-562 leukemia = system: K-562 leukemia
MALME-3M melanoma = system: MALME-3M melanoma
MDA-MB-231 breast = system: MDA-MB-231 breast
SF-268 CNS = system: SF-268 CNS
SF-295 CNS = system: SF-295 CNS
SF-539 CNS = system: SF-539 CNS
UACC-257 melanoma = system: UACC-257 melanoma
M14 melanoma = system: M14 melanoma

Compound	growth (NCI-H23 lung)	growth (NCI-H226 lung)	growth (NCI-H322M lung)	growth (HOP-62 NSCLC)	growth (NCI-H460 lung)	growth (HOP-92 NSCLC)	growth (NCI-H522 lung)	growth (A549/ATCC NSCLC)	growth (786-0 renal)	growth (COLO 205 colon)	growth (DU-145 prostate)	growth (K-562 leukemia)	growth (MALME-3M melanoma)	growth (MDA-MB-231 breast)	growth (SF-268 CNS)	growth (SF-295 CNS)	growth (SF-539 CNS)	growth (UACC-257 melanoma)	growth (M14 melanoma)
C(=N\Nc1nnn(Cc2ccccc2)n1)/c1ccccc1	53.1%	85%	86%	67.3%	17.4%	87.2%	29.2%	33.6%	63.6%	36.9%	40%	29.3%	24.7%	98.2%	46.2%	31.2%	41%	43.9%	42%
Cl/C(=N\Nc1ccccc1)c1ccccc1	91.4%	91%	75.4%	96%	106%	97.9%	72.8%	85.4%	102%	98.4%	101%	89.5%	86.4%	89.7%	92.8%	87.7%	103%	75.2%	106%
O=C(Nc1ccc(F)cc1)Nc1ccc(CCO)cc1	104%	107%	97.7%	116%	106%	103%	93.8%	91.4%	109%	132%	111%	103%	94.3%	114%	109%	105%	105%	102%	117%
CN1CCCCC1CCN1c2ccccc2Sc2ccc(Cl)cc21 (stereo not given)	77.4%	93.5%	59%	84.3%	71.2%	53.3%	65.5%	67.4%	61.1%	58.7%	67%	7.99% (active)	83.2%	65.9%	65.8%	76.6%	90.9%	67.4%	45.2%
Cc1cc(Nc2nc(-c3cccnc3)nc3ccccc23)n[nH]1	65.2%	43.9%	81.3%	64.1%	41.9%	55.3%	43.7%	19%	55%	-10.2% (active)	74.3%	48.1%	99.1%	95.7%	58.1%	53.3%	34.7%	59.7%	72.5%
Cc1noc(C)c1-c1cc(O)cc(C(O)c2ccccc2)c1 (stereo not given)	68.1%	65.5%	47.6%	47.2%	67.2%	25.6%	22.1%	55.4%	54.8%	37.1%	87.5%	42.1%	60%	62.4%	71.5%	42.5%	62.5%	40.4%	56%
COc1cccc(/C=C2/C(=O)N(Cc3ccco3)SC2=S)c1OC	108%	101%	98.7%	105%	102%	93%	83.7%	100%	101%	111%	102%	51.2%	98.8%	100%	99%	–	102%	89.6%	105%
COC1C/C(=N\O)C2OC(c3ccccc3)OCC2O1 (stereo not given)	101%	103%	99.9%	114%	112%	90.7%	97.3%	88.3%	104%	107%	109%	97.3%	100%	105%	109%	–	101%	68.1%	104%
